Assay outcomes from PubChem BioAssay.
Env fusion inh = blocks HIV Env-driven cell-cell fusion; HeLa-JRFL Env/CEM21 cell fusion, luciferase; hit rate 1.1% among 360,000; AID 651610; inhibition, % at 12.3 µM;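 active means mean replicate inhibition score of at least 50 and every replicate individually at or above 50; inconclusive means only one of the two criteria met; inactive means mean below 50 and not all replicates reaching 50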;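 further: 0% = plate neutral controls and 100% = maraviroc near 300 nM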
PAX8 reporter = lowers PAX8-driven luciferase in RMG-I cells. RMG-I TPO-luciferase reporter, SteadyGlo, 24 h. inhibition, % at 12.6 µM. hit rate 1.2% among 360,000. AID 652154;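 active means mean replicate inhibition at least 60% with every replicate also reaching 60%; inconclusive means only one of the two criteria is met; inactive means mean below 60% and not all replicates reaching 60%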;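 further: luciferase light reporting Pax8 driven TPO promoter activity; plate controls were median of neutral control wells for no effect and mitoxantrone controls for full effect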
CFTR F508del cor = correctors of CFTR F508del function in bronchial epithelial cells. CFBE cells, YFP halide quenching; stimulated with forskolin plus potentiator P3; % fluorescence drop versus neutral controls. activity (quench increase), % at 7.58 µM. hit rate 0.36% among 350,000;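 active means mean added fluorescence quench of at least 8% versus neutral control, with both replicates also reaching 8%; inconclusive means only one of the mean or replicate conditions met; inactive means mean below 8% and not both replicates reaching 8%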;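 further: cells transiently co-express mutant CFTR-F508del with the halide-sensitive YFP; corrector assay measuring rescue of mutant channel to the surface after 24 h compound exposure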
EWS-Fli block = blocks EWS/Fli oncoprotein-driven transcription; A673 NR0B1-luciferase reporter, viability-normalised; inhibition, % at 12.6 µM; hit rate 0.67% among 350,000;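 active means mean inhibition of at least 50% after viability correction, with every replicate also passing that limit; inconclusive means mean reaches 50% but only one of two replicates passes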;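 further: firefly luciferase signal divided by Alamar Blue viability fluorescence both relative to DMSO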
FXN GAA850 act = activators of GAA850 frataxin (FXN) promoter. HEK293 lucGAA850 FXN promoter luciferase reporter, 24 h; percent of 10 µM SAHA response. activation, % at 6 µM. AID 540364. hit rate 0.56% among 360,000;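 active means activation above the average of all compounds screened plus 3 SD, cutoff fixed separately per campaign, cut at about 7.5% in these data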;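 further: 0% = DMSO wells and 100% = 10 µM SAHA wells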
* = called active by the depositor; ? = inconclusive; · = no result shown; ! = not active in a repeat; [ ] = remark or other dose. A selection: hits, their analogues and other compounds. The true share with any hit is near 2.5%.

SMILES	Env fusion inh	PAX8 reporter	CFTR F508del cor	EWS-Fli block	FXN GAA850 act
CC(=O)Nc1ccc(-n2nnnc2SCC(=O)NC2CCCC2)cc1	-12	0	1	·	-1
COc1cccc(C(=O)NN2c3ccccc3CCc3ccccc32)c1	·	67*	-1	9	-2
C[C@@H]1CCCCO[C@H](CN(C)Cc2ccc(Cl)c(Cl)c2)[C@H](C)CN([C@@H](C)CO)C(=O)c2cc(NC(=O)Nc3ccc(F)cc3)ccc2O1	-47	75*	-1	4	-2
COc1nc(-c2ccccc2)cc(-c2ccc3c(c2)OCO3)c1C#N	-5	10	17*	59*	1
COC(=O)[C@]1(Cc2ccccc2)N[C@H](CN(C)C(=O)Nc2ccc(C(F)(F)F)cc2)[C@@H]2C(=O)N(Cc3ccccc3)C(=O)[C@@H]21	28	25	1	2	-2
O=C(C[C@@H]1C=C[C@H](NC(=O)C2CCOCC2)[C@@H](CO)O1)NCc1ccccc1Cl	·	·	4	11	·
COc1cc(OC)c2c(-c3cccc(-c4ccc(OC(F)(F)F)cc4)c3)cc(=O)oc2c1	9	-4	2	-3	1
C[C@H](CO)N1C[C@H](C)[C@@H](CN(C)Cc2ccc(C(=O)O)cc2)Oc2ccc(NC(=O)Nc3ccc(F)cc3)cc2C1=O	·	0	-2	4	·
N#CC1=C(N)Oc2ccc3ccccc3c2C1c1cccnc1 (centres undefined)	5	26	?	54*	-4
COCCN(C(=O)COC(=O)/C=C/c1cccc(OC)c1)c1c(N)n(CC(C)C)c(=O)[nH]c1=O	-494	67*	-3	-2	1
COc1cccc(S(=O)(=O)N(C)C[C@H]2Oc3cc(C#CCN(C)C)ccc3S(=O)(=O)N([C@@H](C)CO)C[C@H]2C)c1	-9[16.7 µM]	·	1	4	·
CCCC(=O)Nc1ccc2c(c1)C(=O)N(C)C[C@@H](OC)[C@H](C)CN(Cc1ccc(-c3ccccn3)cc1)[C@H](C)CO2	·	76*	2	3	·
O=c1c2cc(N3CCOCC3)ccc2[nH]c(=S)n1CCCN1CCCCCC1	-27	·	·	·	-2
Cc1ccc2c(CN3CCN(S(=O)(=O)c4ccc(Cl)cc4)CC3)cc(=O)oc2c1C	33	-5	19*	24	1
O=C(NC(=S)Nc1ccccc1N1CCN(C(=O)c2ccccc2)CC1)c1ccccc1F	58*	2	3	·	2
CN1C[C@@H]2[C@H](c3ccccc31)[C@H](CO)N2Cc1ccccc1	·	-14	0	4	·
C[C@@H]1CCCCO[C@@H](CN(C)CC2CCCCC2)[C@H](C)CN([C@H](C)CO)C(=O)c2cc(NS(=O)(=O)c3ccc(Cl)cc3)ccc2O1	-23[16.7 µM]	92*	3	24	·
Cc1ccc(-c2ccc3c(c2)O[C@H](CN(C)C(=O)C2CC2)[C@@H](C)CN([C@@H](C)CO)S3(=O)=O)cc1	-5[16.7 µM]	·	1	14	·
Cc1ccc(COc2ccccc2-c2cc(C(=O)N/N=C/c3cccnc3)[nH]n2)cc1	-190	17	9.7*	58*	-3
CO[C@@H]1CN(C)C(=O)c2cc(NC(=O)Nc3cccc(Cl)c3)ccc2OC[C@@H](C)N(C(=O)Nc2c(C)noc2C)C[C@@H]1C	·	·	-1	3	·
Cc1ccc(C)c(NC(=O)CCC(=O)N/N=C/c2cc([N+](=O)[O-])ccc2O)c1	-1	0	9.9*	18	0
O=C(Nc1ccc(F)cc1)NC1CCN(Cc2nnnn2Cc2ccco2)CC1	61*	·	·	·	-3
COC(=O)[C@@H](Cc1ccccc1)N(Cc1ccccc1)S(=O)(=O)N(Cc1ccccc1)[C@H](Cc1ccccc1)C(=O)OC	40	20	3	21	-1
CC(C)C[C@@H](CN1CCCC1CN1C(=S)NC[C@@H]1Cc1ccc(O)cc1)N1C[C@H](Cc2ccc(O)cc2)N(CC2CCCCCC2)C1=S (some centres undefined)	?	82*	6	22	-2
Cc1ccc(S(=O)(=O)N(C)C[C@H]2OCCCC[C@H](C)Oc3ccc(NC(=O)Nc4ccc(C(F)(F)F)cc4)cc3C(=O)N([C@@H](C)CO)C[C@@H]2C)cc1	28[16.7 µM]	0	1	4	·
SMILES	Env fusion inh	PAX8 reporter	CFTR F508del cor	EWS-Fli block	FXN GAA850 act
O=C(CCS(=O)(=O)c1ccccc1)Nc1nc2ccc(F)cc2s1	3	107*	-6	7	7
Cc1ccc(S(=O)(=O)Nc2ccc3c(c2)CC(=O)N([C@@H](C)CO)C[C@@H](C)[C@H](CN(C)Cc2ccc(C(F)(F)F)cc2)O3)cc1	39[16.7 µM]	63*	3	33	·
O=C(N/N=C/c1ccccc1)c1[nH]c2ccc(Br)cc2c1-c1ccccc1	-157	13	4	76*	3
CS(=O)(=O)N1CC(=O)N2[C@H](CO)[C@@H](c3ccc(C#Cc4ccc(F)cc4)cc3)[C@H]2C1	·	-25	3	8	·
Cc1ccccc1N(Cc1cc(=O)[nH]c2ccccc12)C(=O)CCl	41	83*	2	23	-10
CN1C(=O)c2cc(NC(=O)Cc3ccccc3)ccc2OC[C@H]2O[C@H](CC(=O)NC3CCC3)CC[C@H]21	·	0	0	6	·
CO[C@H]1CN(C)C(=O)c2cc(NC(=O)c3ccccc3)ccc2OC[C@@H](C)NC[C@H]1C	-6[16.7 µM]	-4	-1	7	·
CO[C@@H]1CN(C)C(=O)c2ccc(NC(=O)Nc3ccc(F)cc3)cc2OC[C@@H](C)N(C(=O)c2cnccn2)C[C@H]1C	·	3	2	1	·
COc1ccc2c(c1)OC[C@H]1[C@H]2N2C(=O)CN(Cc3ccc(C)cc3)C(=O)[C@@]2(C)[C@H]1c1ccccc1	87*	-11	4	8	1
COc1ccc(C(=O)O/N=C(\N)c2ccccn2)cc1	70*	121*	-2	44	-8
CCOc1ccc(OCC)c(NC(=O)CN2CCN(c3cc(C)ccc3C)CC2)c1	61*	·	·	·	1
CCCN1[C@H](C(=O)NC2CCCC2)[C@@H](CO)[C@@H]2Cn3c(ccc(-c4cccnc4)c3=O)[C@@H]21	·	·	-1	-16	·
O=C(C[C@H]1CC[C@@H]2[C@H](COC[C@H](O)CN2Cc2cc(F)ccc2F)O1)N[C@@H]1CCN(Cc2ccccc2)C1	-158[16.7 µM]	1	2	12	·
CCCCCCCCCCn1c2c(c(=N)c3c1CCC3)CCC2	69*	·	·	·	-12
CC(C)(C)OC(=O)NCCCC[C@H](NC(=O)c1nc[nH]c1C(=O)NC(c1ccccc1)c1ccccc1)C(=O)OC(C)(C)C	-59	80*	4	22	1
CC(C)CN=C(NS(=O)(=O)c1ccccc1)C(Cl)(Cl)Cl	-53	100*	·	45	-2
CN(c1ccc(C(=O)N2CCN(Cc3ccc4c(c3)OCO4)CC2)cc1)S(=O)(=O)c1ccccc1	?	·	·	·	-4
CO[C@H]1CN(C)C(=O)c2ccc(NS(C)(=O)=O)cc2OC[C@@H](C)N(Cc2nccs2)C[C@H]1C	-9[16.7 µM]	-1	2	-5	·
Cc1noc(C)c1NC(=O)Nc1ccc2c(c1)CC(=O)N([C@@H](C)CO)C[C@H](C)[C@H](CN(C)S(=O)(=O)c1ccc(Cl)cc1)O2	-4[16.7 µM]	-10	-2	-1	·
CN(C)S(=O)(=O)c1ccc(C(=O)Nc2nc(-c3cccs3)cs2)cc1	76*	20	3	-2	-1
